Experimental data taken from PubChem BioAssay (NCATS).
Results filed as inconclusive are left out. Values without a mark were called inactive. The call rests on the fitted dose curve; in most records, active means well fitted cell-killing curve with a large enough effect; inconclusive means small, poorly fitted or top-dose-only effect, or effect the other way; inactive means no such curve, though single readings can be large or run the other way.

experiment: qHTS assay to identify small molecule inhibitors of chordoma cells - UCH-1 (AID 1259355); conditions: UCH-1 chordoma viability, CellTiter-Glo, 48 h, combination, with auranofin plus four topoisomerase inhibitors; series mostly up to 46.1 µM; activity, negative = inhibition: at the top concentration; further: nearly all actives have a fitted effect of over 55% in size
Procedure, shortened: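 Luminescent ATP read-out (CellTiter-Glo, 30min at room temperature) measured viability of UCH-1 cells exposed for 48hr to test drugs at 15 concentrations, co-dosed with a five-agent combination of auranofin, camptothecin, doxorubicin, rubitecan and topotecan.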
On the % scale 0 is the no-effect control and ±100 the full control effect.

Compound | activity, negative = inhibition
O=C(Nc1ccc(O)cc1)c1ccccc1O | -28%
CCC(C(=O)NC(N)=O)c1ccccc1 (stereo not drawn) | -1.14%
O=C1c2ccccc2C(=O)c2c1ccc(O)c2O | -9.95%
O=C1c2c(O)cccc2[C@H]([C@@H]2O[C@H](CO)[C@@H](O)[C@H](O)[C@H]2O)c2cc(CO)cc(O)c21 | -14.7%
CNC(=O)OCc1cccc(COC(=O)NC)n1 | -6.05%
NC(=O)c1ccc[n+]([C@@H]2O[C@H](COP(=O)([O-])OP(=O)(O)OC[C@H]3O[C@@H](n4cnc5c(N)ncnc54)[C@H](O)[C@@H]3O)[C@@H](O)[C@H]2O)c1 | -18.8% [at 20.6 µM]
F[Si-2](F)(F)(F)(F)F | -22.7%
O=S(=O)(O)CC(S)CS (stereo not drawn) | 8.46%
CCCOC(=O)c1ccccc1O | 0.442%
COc1cc(NCCCC(C)N)c2ncccc2c1 (stereo not drawn) | -22.8%
FC(F)OC(Cl)C(F)(F)F (stereo not drawn) | -4.75%
CN(C)C(=O)CCSC(SCCC(=O)O)c1cccc(/C=C/c2ccc3ccc(Cl)cc3n2)c1 (stereo not drawn) | -22.5%
C=CC1=C(C(=O)O)N2C(=O)[C@@H](NC(=O)/C(=N\O)c3csc(N)n3)[C@H]2SC1 (stereo in doubt) | -35.3%
CCCC(CCC)C(=O)OC1C[C@H]2CC[C@@H](C1)[N+]2(C)C (stereo partly drawn) | -0.382%
COc1ccc2c(=O)c(C)c(-c3ccccc3)oc2c1CN(C)C | -3.24%
CCCCCCCCCCCC(=O)OC[C@@H](O)C1OC[C@H](O)[C@H]1O (stereo partly drawn) | -10.3%
NS(=O)(=O)c1cc2c(cc1Cl)NC(Cc1ccccc1)NS2(=O)=O (stereo not drawn) | -8.19%
O=C(O)CN(CC(=O)O)CC1=CC2C(=CC1=O)Oc1cc(O)c(CN(CC(=O)O)CC(=O)O)cc1C21OC(=O)c2ccccc21 (stereo not drawn) | 5.08%
Cc1c(C)c2c(c(C)c1OC(=O)CCC(=O)O)CC[C@@](C)(CCC[C@H](C)CCC[C@H](C)CCCC(C)C)O2 | -6.05%

Compound | activity, negative = inhibition
CCCCC(CC)CCC(CC(C)C)OS(=O)(=O)O (stereo not drawn) | -22.7%
CC(=O)Nc1ccc(OC(=O)c2ccccc2O)cc1 | 9.66%
CC1(C)[C@H]2CC[C@]1(C)[C@H](O)C2 | -5.68%
OC[C@H]1O[C@@H](O[C@H]2[C@H](O)[C@@H](O)[C@H](O)O[C@@H]2CO)[C@H](O)[C@@H](O)[C@@H]1O | -6.63%
CC(C)CN(C[C@@H](O)[C@H](Cc1ccccc1)NC(=O)O[C@@H]1CCOC1)S(=O)(=O)c1ccc(N)cc1 | -19.8%
CC(=NCc1ccccc1)c1ccccc1O | -3.86%
C[C@H](CCCC(C)(C)O)[C@H]1CC[C@H]2[C@@H]3CC=C4C[C@@H](O)CC[C@]4(C)[C@H]3CC[C@]12C | -12.4%
NC(N)=NCC1COc2ccccc2O1 (stereo not drawn) | -6.13%
CC(/C=C/C=C(\C)C(=O)O[C@@H]1O[C@H](CO[C@@H]2O[C@H](CO)[C@@H](O)[C@H](O)[C@H]2O)[C@@H](O)[C@H](O)[C@H]1O)=C\C=C\C=C(C)\C=C\C=C(/C)C(=O)O[C@@H]1O[C@H](CO[C@@H]2O[C@H](CO)[C@@H](O)[C@H](O)[C@H]2O)[C@@H](O)[C@H](O)[C@H]1O | -20%
CCCC(=O)Nc1c(I)cc(I)c(CC(CC)C(=O)O)c1I (stereo not drawn) | 2.21%
CCCCCCCCCCCCCCCCCCCCCC(=O)Nc1ccn([C@@H]2O[C@H](CO)[C@@H](O)[C@@H]2O)c(=O)n1 | -6.29%
COc1ccc(-c2noc(CC(=O)O)c2-c2ccc(OC)cc2)cc1 | 0.728%
C=CC(=O)O | 11.9%
O=C1CCC(=O)N1CO | -8.45%
CN1c2c(nc(N)[nH]c2=O)NCC1CNc1ccc(C(=O)NC(CCC(=O)O)C(=O)O)cc1 (stereo not drawn) | -13.4%
C[C@@H]1C/C=C/C=C/C=C/C=C/[C@H](O[C@@H]2O[C@H](C)[C@@H](O)[C@H](N)[C@@H]2O)C[C@@H]2O[C@](O)(C[C@@H](O)C[C@H]3O[C@@H]3/C=C/C(=O)O1)C[C@H](O)[C@H]2C(=O)O | -0.167%
O=C(c1cc2ccccc2o1)N1CCN(Cc2ccccc2)CC1 | -11.7%
Nc1nc(=O)n([C@@H]2CS[C@H](CO)O2)cc1F | -39.8%
N#Cc1ccc2c(c1)N(CCCN1CCC(O)CC1)c1ccccc1S2 | -26%
